Assay results: PubChem BioAssay AID1240 (Sanford-Burnham Center for Chemical Genomics, 2008)
About 800 (1.6%) of roughly 50,000 compounds showed an effect of 50% or more. Only a selection was taken, and strong results are over-represented in it overall.

Molecular target: Bcl-2-like protein 10 (Homo sapiens) (UniProt Q9HD36)
Test: TR3 peptide-Bcl-B binding displacers, biochemical primary FP assay, phenotype converters (AID 1240);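 also: 0% = Bcl-B with tracer peptide and DMSO and 100% = tracer peptide lacking Bcl-B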
Settings: GST-Bcl-B / FITC-TR3 peptide fluorescence polarization; stronger effect = higher value; compound at 3.75 mg/L

Sequence of Bcl-2-like protein 10 (Homo sapiens) (Q9HD36 whole entry, looked up): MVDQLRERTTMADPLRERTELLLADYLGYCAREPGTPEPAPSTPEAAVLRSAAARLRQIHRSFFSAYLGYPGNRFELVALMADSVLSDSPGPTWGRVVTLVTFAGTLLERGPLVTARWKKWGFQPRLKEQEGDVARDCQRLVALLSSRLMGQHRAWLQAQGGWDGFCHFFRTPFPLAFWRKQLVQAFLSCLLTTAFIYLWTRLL

In order of falling displacement:
1. CCOC(=O)c1c(-c2ccccc2)oc2ccc(OC(=O)c3ccco3)cc12  99.8%
2. CCOc1ccc2nc(NC(=O)C(c3ccccc3)c3ccccc3)sc2c1  66.7%
3. Cn1c(-n2c(CCN3C(=O)c4ccccc4C3=O)nc3ccccc3c2=O)nc2ccccc21  66.3%
4. COc1ccc(N2C(=O)Cn3c2nc2c3c(=O)n(C)c(=O)n2C)cc1  61.6%
5. CC(Oc1ccc2oc(-c3ccccc3)c(C(=O)O)c2c1)C(=O)O (stereo not given)  59.2%
6. Cn1c(-n2c(CCCN3C(=O)c4ccccc4C3=O)nc3ccccc3c2=O)nc2ccccc21  35.4%
7. Cc1oc2ccc(OC(C)C(=O)O)cc2c1C(=O)O (stereo not given)  14.7%
8. COc1ccccc1CC(=O)N1CCN(c2ccc([N+](=O)[O-])cc2)CC1  11.9%
9. CCOC(=O)c1c(-c2ccccc2)oc2ccc(OC(=O)C(C)(C)C)cc12  10.8%
10. COc1ccc(C(=O)NC(=S)NCc2ccco2)cc1  9.4%
11. CCOC(=O)c1c(-c2ccccc2)oc2cc(Br)c(OC(=O)c3ccco3)cc12  8.8%
12. Cc1ccc(N(CC(=O)O)S(=O)(=O)c2ccc(F)cc2)cc1  8.4%
13. CCOc1ccc2oc(-c3ccccc3)c(C(=O)O)c2c1  5.4%
14. NC(=O)C1CCN(C(=O)c2ccc([N+](=O)[O-])cc2)CC1  4.4%
15. CC(Oc1ccccc1)C(=O)NCc1cccnc1 (stereo not given)  3.9%
16. COc1ccc(Cc2nc(-c3ccc(Cl)cc3)no2)cc1OC  1.1%
17. Cc1ccc(-c2csc(NC(=O)C3C4CCC(C4)C3C(=O)O)n2)c(C)c1 (stereo not given)  -0.1%
18. CC(O)c1cccc(NC(=O)c2nn3c(c2Cl)NC(c2ccco2)CC3C(F)(F)F)c1 (stereo not given)  -0.1%
19. Cc1cccc(-n2c(CCN3C(=O)c4ccccc4C3=O)nc3ccccc3c2=O)n1  -0.9%
20. CCOc1ccc2nc(NC(=O)c3ccccc3O)sc2c1  -1%
21. COc1ccc(Cl)cc1/C=C1/C(=O)NN(c2cccc(Br)c2)C1=O  -1.3%
22. O=C(CSc1nc2ccccc2[nH]1)N/N=C/c1cccc(Cl)c1Cl  -5.4%
23. Cc1cccc(N2C(=O)Cn3c2nc2c3c(=O)n(C)c(=O)n2C)c1  -5.8%
24. CCOc1ccc2nc(NC(=O)c3ccccc3C(=O)O)sc2c1  -7%
25. O=C1NC(=O)N(c2ccc(Cl)cc2)C(=O)/C1=C/c1ccc(O)c(Br)c1  -8.4%
26. COc1ccc(CC(=O)Nc2sc3c(c2C(=O)Nc2ccccc2Cl)CCCC3)cc1  -9.7%
27. Cc1ccc(N2C(=O)Cn3c2nc2c3c(=O)n(C)c(=O)n2C)cc1Cl  -12.5%
28. C/C(=N\NC(=O)c1ccccn1)c1ccc(F)cc1  -18.6%
29. O=C(CSc1nc2ccccc2o1)NCc1ccco1  -19.3%
30. Cc1ccc(OCCOc2ccc(Br)cc2C=C2C(=O)NC(=S)NC2=O)cc1  -23.5%
